Test results taken from PubChem BioAssay AID2289 (National Center for Advancing Translational Sciences (NCATS), 2010).
The whole screen tested about 340,000 compounds, of which about 3,300 (0.97%) were called active. Inconclusive results (about 9%) are left out. Calls come from the whole dose curve; as a rule, active = well fitted inhibition curve with a large enough effect; inconclusive = small, poorly fitted or top-dose-only effect, or effect the other way; inactive = flat fitted curve, though single readings scatter. The list shows a part of the results.

Assay: qHTS Assay for Modulators of miRNAs and/or Inhibitors of miR-21; note: nearly all actives have a fitted effect of over 55% in size
Conditions: HeLa miR-21-FLuc reporter, luciferase luminescence, 48 h; actives lower the signal
Outline: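 Luminescence from a firefly luciferase reporter carrying a miR-21 binding site downstream, stably expressed under a CMV promoter in HeLa cells that make miR-21 endogenously, reports miRNA modulation after 48 h compound exposure up to approximately 40uM final.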
Potency is the fitted concentration of half-maximal effect.

Potency, active:
CN(CC(=O)NCCc1ccccc1)Cc1ccco1 14.7 µM, COc1cc(NC(=O)c2ccccc2Cl)ccc1NC(=O)c1cccs1 2.07 µM, N#C/C(=C\c1c[nH]c2ccccc12)c1nnc2n1CCCCC2 18.5 µM, O=C(Nc1ccc2c(c1)OCO2)N1CCCc2ccccc21 13.1 µM, CC(C)Oc1cccc(C(=O)NC2=NCCS2)c1 3.69 µM, COc1ccccc1CCCNC(=O)C1CCC(=O)N(Cc2ccccc2F)C1 (configuration not stated) 14.7 µM, Cc1ccc(SCc2cc(=O)n3ccsc3n2)c(C)c1 9.27 µM, CNC(C)C#Cc1ccc2c(=O)c3c(OC)cccc3oc2c1 (configuration not stated) 3.69 µM, Cc1ccc(Nc2nc(-c3ccc(O)c(O)c3)cs2)nc1 8.26 µM, Clc1ccc(Cc2nnc(-c3ccccc3Br)o2)cc1 16.5 µM, C/C(=N\NC(=O)c1cccs1)C(C)(C)C 4.65 µM, Cc1ccc2sc(-c3ccc(NC(=O)CCN4C(=O)c5ccccc5C4=O)cc3)nc2c1 0.104 µM, Cc1cccc(Nc2nc3c(s2)CCCC3)c1 2.07 µM, O=C(O)c1ccc(N/N=C/c2ccc(-c3ccc(Cl)cc3Cl)o2)cc1 18.5 µM, Cc1ccc(NC(=O)c2ncn(-c3ccccc3)n2)cc1Cl 3.29 µM, CCC(C)c1ccc(OCc2ccc(C(=O)OC)o2)cc1 (configuration not stated) 4.65 µM, NC(=O)c1ccsc1NC(=O)c1coc2ccccc2c1=O 1.17 µM, CCOc1ccc2nc(SCC(=O)N(C)C)[nH]c2c1 7.36 µM, Cc1cccc(NC(=O)c2ccc(OC3CSC3)cc2)c1 2.93 µM, O=C(NC(=S)Nc1ccccn1)c1ccco1 3.69 µM, Cc1cc(N)n2ncc(-c3ccccc3)c2n1 3.29 µM, COc1ccc(N=Nc2cc(C)ccc2O)cc1 0.521 µM, Cc1cccc(NC(=S)NNC(=O)c2ccccc2Br)c1 2.07 µM, Cc1cc(N)n2ncc(-c3ccc(F)cc3)c2n1 4.65 µM, O=C(NN/C(=N/S(=O)(=O)c1ccc(Cl)cc1)c1ccccc1)c1cccc(Cl)c1 2.07 µM, COCCN1CCN(C(=O)c2cc(COc3cc(C)ccc3C)on2)CC1 11.7 µM, CCOC(=O)CSc1nc2cc3c(cc2cc1C#N)OCO3 1.04 µM, O=c1cc(-c2ccc3c(c2)OCCO3)oc2ccc(Cl)cc12 0.185 µM, CN(C)CCCNC(=O)c1ccc(/C=N/O)nc1 1.85 µM, O=C(CSc1ccccc1)Nc1ccc2c(c1)OCO2 13.1 µM, N=c1oc2ccccc2cc1C(=O)Nc1cccc(F)c1 0.165 µM, CC(=O)c1ccc(OCc2cc(C(=O)N3CCOCC3)no2)cc1 18.5 µM, Nc1ccc(N=Nc2ccccc2Cl)c(N)n1 2.07 µM, CC1=NN(C(N)=S)C(=O)C1N=Nc1ccc(Br)cc1 (configuration not stated) 1.31 µM, Cc1ccnc(NC(=S)NC(=O)c2ccco2)c1 1.17 µM, N/C(=N\C(=S)Nc1ccccc1)c1ccccc1 0.927 µM, COc1cccc(OCc2cc(C(=O)N3CCN(c4ccccc4OC)CC3)no2)c1 16.5 µM, O/N=C/c1ccc(OCc2ccccc2F)c(Cl)c1 0.464 µM, Cc1nc2c(-c3ccc(F)cc3)cnn2c(N)c1-c1ccc(F)cc1 0.414 µM, COc1ccc(Cl)cc1-c1nc(-c2ccc(NC(=O)c3cccs3)cc2)no1 7.36 µM, CC(C)(C)c1ccc(SCCc2ccccn2)cc1 6.56 µM, COc1ccc(N/C=C\C(=O)c2ccc3c(c2)OCO3)cc1OC 14.7 µM, CCOC(=O)c1cccnc1SCc1cc(=O)n2ccccc2n1 13.1 µM, CCOc1ccc2c(c1)C(c1ccc(C)cc1)=NNC(c1ccc(C)cc1)=N2 8.26 µM, CCc1ccc(C(=O)Nc2cc(C)ccc2F)s1 6.56 µM, Cc1cccc(-c2nsc(SCC(=O)Nc3ccc4c(c3)OCO4)n2)c1 13.1 µM, O=C(Nc1nc2ccsc2c(=O)s1)c1ccc(F)cc1 0.414 µM, CCSc1nnc(NC(=O)COc2ccccc2[N+](=O)[O-])s1 3.69 µM, Cc1ccccc1OCCCn1c(=O)sc2ccccc21 6.56 µM, CCC(=O)c1ccc(OCc2ccc(C#N)cc2)cc1 9.27 µM, Cc1ccc(NC(=O)Cc2noc3ccccc23)cc1 7.36 µM, CCNC(=O)CCCOc1ccc(Cl)cc1Cl 16.5 µM, COc1ccccc1NC(=O)c1cc2ccc3cccnc3c2[nH]1 2.33 µM, O=S(=O)(Nc1ccc2oc(-c3ccccc3)nc2c1)c1ccccc1 18.5 µM, Cc1ccc2c(CSc3nnc4ccccn34)cc(=O)oc2c1C 13.1 µM, Cc1ccc(OCC(=O)Nc2ccc(F)cc2)c([N+](=O)[O-])n1 7.36 µM, CCCn1nnc(NC(=O)c2ccc3ccccc3c2)n1 4.14 µM, O=C(NNC(=S)Nc1ccccc1Cl)c1ccccc1Br 0.927 µM, CC(C)Oc1cccc(C(=O)NC(=S)Nc2cccnc2)c1 13.1 µM, O=[N+]([O-])c1ccccc1Nc1nc(-c2cccnc2)cs1 18.5 µM, Cc1ccc2nc(-c3ccc(NC(=O)CCN4C(=O)c5ccccc5C4=O)cc3)sc2c1 0.0927 µM, CC(=O)COc1ccc2c(c1C)O/C(=C\c1ccco1)C2=O 3.69 µM, O=C1C=C(N2CCCCCC2)C(=O)N1c1ccc(Cl)cc1 5.21 µM, Cc1ccccc1OCCNC(=O)c1ccc2ccccc2n1 5.21 µM, CCC(=O)Nc1cc(C(=O)OCC(=O)c2ccccc2Cl)ccc1C 10.4 µM, COc1ccc(NC(=O)Nc2nnc(-c3ccco3)s2)cc1 0.927 µM, CCC(C)(C)C1CCc2[nH]nc(C(=O)N/N=C(\C)c3ccco3)c2C1 (configuration not stated) 2.61 µM, N#C/C(=C\c1cccs1)C(=O)Nc1nccs1 7.36 µM, O=C(COc1ccccc1[N+](=O)[O-])Nc1cccnc1 8.26 µM, Fc1cccc(CSc2ccc(-c3ccco3)nn2)c1 16.5 µM, COc1ccc(Nc2nc(N)nc(SCc3nnc(C)s3)n2)cc1 14.7 µM, COc1ccc(-c2cc3ccc(OCC(C)=O)cc3oc2=O)cc1 0.656 µM, CCOC(=O)c1ccc(-c2ccc3c(c2)CCC3)nc1C 1.85 µM, CC(=O)Nc1cc(C(=O)OCC(=O)c2ccc(C)cc2)ccc1C 10.4 µM, CCN(CC)S(=O)(=O)c1ccc2oc(Nc3ccccc3)nc2c1 9.27 µM, Clc1ccc2c(c1)C1OCCC1C(c1ccco1)N2 (configuration not stated) 6.56 µM, COc1cccc2cc(-c3ccccc3)c(=O)oc12 1.65 µM, O/N=C/c1ccnc(SCc2ccccc2)n1 10.4 µM, O=C(Nc1cccc(O)c1)c1c(O)c2ccccc2[nH]c1=O 1.47 µM, Cc1cc(C)c2c(N)c(C(=O)NCC3CCCCC3)sc2n1 6.56 µM, CCC(=O)N1CCc2cc(CNS(=O)(=O)c3ccccc3F)ccc21 6.56 µM, O=C(c1ccc(-c2ccc([N+](=O)[O-])cc2Cl)o1)N1CCOCC1 10.4 µM, O=C(CCSc1ccccc1Cl)Nc1cccc([N+](=O)[O-])c1 11.7 µM, O=C(O)c1cccc(N/N=C/c2cccc3ccccc23)c1 0.0826 µM, Cc1csc2ncc(C(=O)NCCc3ccccc3)c(=O)n12 16.5 µM, COC(=O)c1c(-c2cccnc2)csc1NC(=O)c1ccc2c(c1)OCO2 1.04 µM, Clc1c(CSc2nc3ccccc3o2)nc2sccn12 1.12 µM, Nc1ccc(-c2nnc(-c3ccc(N)cc3)o2)cc1 3.29 µM, O=[N+]([O-])c1cc(/C=N/O)ccc1Oc1ccccc1Cl 16.5 µM, O=C(NC(=S)Nc1nc2ccccc2s1)c1ccco1 1.17 µM, Cc1cccc(-n2ncc3c(NCCCn4ccnc4)ncnc32)c1 10.4 µM, COc1ccc(/C=N/Nc2nncc3ccccc23)c(OC)c1 5.85 µM, CN(C)/C=N/c1nc2ccc3c(c2s1)CCCC3 2.33 µM, COc1ccc(-c2nc(C#N)c(NCc3ccco3)o2)cc1 9.27 µM, COC(=O)c1c(-c2cccs2)csc1NC(=O)c1cccc(Cl)c1 0.656 µM, Cc1cccc(NC(=O)c2cc(-c3cc(C)ccc3O)n[nH]2)c1 1.04 µM, O=c1c2ccccc2nnn1COc1cccc2ccccc12 14.7 µM, Cc1cccc(-n2nnc(-c3nc(-c4cccs4)no3)c2N)c1C 0.0927 µM, Cc1nn(-c2nc3ccccc3[nH]2)c(N)c1-c1ccccc1 0.414 µM, CNC(=O)/C(C#N)=C/c1ccc(-c2ccc(Cl)cc2)o1 4.14 µM, Cc1ccccc1C(=O)O/N=C(\N)c1ccncc1 6.56 µM, O=C(O)c1cc(N/N=C/C=C/c2ccccc2)ccc1Cl 0.826 µM
